PTEN del growth: growth suppression of PTEN-null HCT116, primary screen, cell-based, CellTiter-Glo. viability, % at 10 µM. hit rate 1.2% among 140,000. HCT116 PTEN-null viability, 60 h; stronger effect = lower value;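 active = viability at or below a set limit, 4 SD under the median of all tested compounds, cut at about 3.7% in these data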;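 also: PTEN knockout HCT116 line with beta catenin targeted HCT116 as companion control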
INS promoter inh: inhibitors of insulin promoter-driven GFP, primary screen, imaging, TRM-6 cells (human fetal islet line), eGFP reporter, cell count. reporter expression induced with tamoxifen. inhibition, % at 2 µM. hit rate 0.9% among 130,000;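 active = inhibition above the mean plus 3 SD, with well images judged a real hit on visual review, cut at about 60% in these data, passing the limit was not always enough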
ROMK primary: ROMK potassium channel modulators, primary screen, cell-based, thallium flux, MLSMR library. hit rate 2% among 130,000. Tet-inducible ROMK, thallium flux fluorescence; actives lie on both sides. B-score at 10 µM. ATP-sensitive inward rectifier potassium channel 1 (Homo sapiens), P48048;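 active = signal ratio slope over the read window, or its plate-corrected B-score, at least 3 SD from the plate mean, either direction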;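 also: B-score of the F/F0 ratio slope over 7 to 12 s after thallium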
Target sequence (P48048 whole entry, looked up): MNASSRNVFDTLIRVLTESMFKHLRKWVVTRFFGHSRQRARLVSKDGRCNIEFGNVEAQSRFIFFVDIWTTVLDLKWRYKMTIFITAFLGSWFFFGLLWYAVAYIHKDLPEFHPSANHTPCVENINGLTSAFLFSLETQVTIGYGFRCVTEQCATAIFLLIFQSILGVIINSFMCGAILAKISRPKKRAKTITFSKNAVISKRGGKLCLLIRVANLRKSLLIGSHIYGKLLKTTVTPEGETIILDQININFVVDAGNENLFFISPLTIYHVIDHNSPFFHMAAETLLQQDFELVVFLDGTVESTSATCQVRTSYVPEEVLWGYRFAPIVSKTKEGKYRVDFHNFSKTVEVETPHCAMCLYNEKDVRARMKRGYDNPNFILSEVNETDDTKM
L major viab: Leishmania major promastigote growth inhibition, primary screen. Leishmania major promastigotes, resazurin fluorescence viability. inhibition, % at 10 µM. hit rate 9% among 200,000; in the data active = inhibition above about 50%;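 also: promastigotes grown with compound for 44 hours at 28 °C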
p97 inhibitor: inhibitors of human p97 ATPase, primary screen, biochemical; Transitional endoplasmic reticulum ATPase (Homo sapiens), P55072; recombinant p97 ATPase, Kinase-Glo ATP luminescence, 3 h; hit rate 0.42% among 220,000; inhibition, % at 8 µM; AID 1481, 2009; in the data active = inhibition above about 15%;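 also: 0% = DMSO vehicle and 100% = wells lacking enzyme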
HCT116 bCat-KO: primary screen for growth suppressors in beta-catenin knockout HCT116 cells (colon tumor, human). HCT116 beta-catenin knockout viability, CellTiter-Glo, 60 h; stronger effect = lower value. viability, % at 10 µM. hit rate 1.5% among 140,000. AID 818, 2007;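 active = viability at or under a set limit, the compound median less 4 SD, cut at about 6% in these data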;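 also: 0% = Hyamine 1622 control at 20 µM and 100% = untreated cell control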
Starred values were filed as active, the others as inactive; i = inactive; nt = no result shown. This is a sample that favours compounds with a hit; in the whole collection about 10% have one here.

SMILES | PTEN del growth | INS promoter inh | ROMK primary | L major viab | p97 inhibitor | HCT116 bCat-KO
Cc1ccc(NC(=O)c2ccc(NCCCN3CCC(C)CC3)c([N+](=O)[O-])c2)cc1F | nt | 33.3 | -0.379 | 84.0* | -2.4 | nt
c1nc(N2CCN(Cc3ccc4c(c3)OCO4)CC2)c2[nH]cnc2n1 | 93.7 | 50.0 | nt | -0.5 | 1.9 | 99.9
Cc1c(Cl)cccc1NC(=S)N1CCN(C(=O)C2CCCO2)CC1 (centres undefined) | 91.7 | nt | nt | -3.6 | 2.7 | 90.4
Cc1oc(-c2ccc(Cl)cc2)nc1CN1CCC(C(=O)NCc2cccnc2)CC1 | 82.0 | nt | nt | 0.4 | 5.1 | 81.2
CS(=O)(=O)c1cnc(-c2ccccc2)nc1-c1ccccc1Cl | nt | 5.0 | -0.00588 | 8.8 | 2.3 | nt
CCCCn1c(N)c(N(CCOC)C(=O)COc2ccc(Cl)cc2)c(=O)[nH]c1=O | nt | nt | 0.299 | -2.2 | 2.5 | nt
O=C(c1ccc2ccccc2c1)N1CCN(c2ccc(C(F)(F)F)cn2)CC1 | 89.7 | 14.3 | 0.444 | 98.1* | 5.9 | 108.4
Cc1cccc(C(=O)N[C@H](C(=O)Nc2cccc(S(=O)(=O)N3CCCC3)c2)C(C)C)c1 | nt | nt | nt | nt | 2.1 | nt
CCOC(=O)c1ccc(NC(=O)c2cc3ccccc3o2)cc1 | 107.9 | 63.0* | nt | -7.6 | 1.5 | 108.5
O=C(C1CCCCN1S(=O)(=O)c1ccccc1[N+](=O)[O-])N1CCOCC1 (centres undefined) | nt | -33.3 | 0.646 | -8.3 | 1.6 | nt
ClCC1NCC(c2ccccc2Cl)c2c1[nH]c1ccccc21 (centres undefined) | nt | i | -0.151 | 20.4 | 3.3 | nt
C/C(=N\O)c1ccc(Cl)c(Cl)c1 | nt | nt | -0.119 | nt | -0.2 | nt
COc1ccc(/C=C/C(=O)C23CC4CC(CC(C4)C2)C3)cc1CN1CCOCC1 | nt | nt | -0.666 | 66.3* | -2.2 | nt
Cn1cccc1/C=N/NC(=O)C12CC3CC(CC(C3)C1)C2 | 102.1 | nt | nt | -6.3 | 5.3 | 95.2
CC1(C)CSC(=NCc2ccccc2)N1C(=O)c1cccc([N+](=O)[O-])c1 | 81.1 | nt | nt | 3.5 | 9.0 | 80.9
C/C(=N\NC(=O)c1cccc(N/N=C(\C)c2ccc([N+](=O)[O-])cc2)c1)c1ccc([N+](=O)[O-])cc1 | nt | nt | nt | nt | -0.2 | nt
c1ccc(-c2cnn3c(-c4ccccc4)c(-c4ccccc4)nc3n2)cc1 | 41.4 | nt | nt | 26.0 | 2.8 | 46.0
O=C(NCCC1=CCCCC1)C(=O)NCC(c1ccco1)N1CCN(c2ccccc2F)CC1 (centres undefined) | 28.2 | -6.9 | 0.143 | 74.2* | 1.9 | 34.8
Cc1cccc(Nc2nnc(SCC(=O)Nc3cccnc3Cl)s2)c1 | 97.7 | -13.3 | 0.374 | 62.0* | -3.2 | 107.9
Cc1cc2c3c(c1)C1(SCC(=O)N1c1ccc(F)cc1)C(=O)N3C(C)(C)CC2C (centres undefined) | 72.3 | 17.9 | -2.23 | 61.1* | -3.1 | 76.0
O=S(=O)(Nc1ncccn1)c1ccc(NS(=O)(=O)c2cc(Cl)ccc2Cl)cc1 | nt | 0.0 | -0.164 | 0.7 | 6.7 | nt
Cn1c(-c2ccc3c(c2)OCO3)cnc1NCc1ccccc1 | 78.7 | 6.5 | nt | 63.0* | 3.4 | 74.6
O=S1(=O)C=C(Sc2nc3ccccc3s2)c2ccccc21 | 1.2* | nt | nt | 100.3* | 7.0 | 1.9*
COc1nc(N/N=C/c2ccc(-c3ccccc3[N+](=O)[O-])o2)nc(N2CCOCC2)n1 | 69.7 | 36.0 | -1.19 | 85.9* | 6.6 | 78.1
Cc1ccc(NC(=O)Cn2nnc(-c3ccccc3NC(=O)c3cccs3)n2)cc1 | 3.4* | -14.3 | 1.47 | -1.0 | -0.1 | 4.0*
SMILES | PTEN del growth | INS promoter inh | ROMK primary | L major viab | p97 inhibitor | HCT116 bCat-KO
O=P(Cc1ccccc1O)(c1ccccc1)c1ccccc1 | 87.7 | -15.6 | nt | 0.1 | 2.5 | 87.1
CC(=O)c1cc(-c2ccc(F)cc2)n(CCC(=O)Nc2cccc(C)n2)c1C | nt | -100.0 | 0.405 | -1.5 | 2.0 | nt
CCn1c(NC(=O)c2ccco2)c(-c2ccccc2Cl)c(=O)c2ccccc21 | 89.1 | 90.0* | nt | -4.2 | 1.4 | 86.5
CSc1ccc(/C=C/c2ccc3cccc(O)c3n2)cc1 | nt | nt | -0.709 | 89.4* | 3.6 | nt
CC(C)(C)c1ccc(/C=C2\SC(=O)N(CCNC(=O)c3cccc(S(=O)(=O)N4CCOCC4)c3)C2=O)cc1 | 24.1 | -33.3 | nt | 44.9 | -0.3 | 31.2
CCOc1ccccc1NC(=O)c1nc(-c2ccccc2)oc1C | nt | nt | -0.485 | 10.9 | 4.2 | nt
Cc1ccc(-n2ncc(Br)c(Br)c2=O)cc1 | nt | -400.0 | -0.05 | 100.2* | -0.3 | nt

Bioassay records (PubChem)
